The entries come from a sample that favours hits as a whole.
TDP-43 tox inh: TDP-43 toxicity inhibition in yeast | AID 1347073 | yeast TDP-43 toxicity rescue, BacTiter-Glo growth, 24 h | Potency, µM (doses to about 46.1 µM), most hits filed as activators | actives 0.45% (n = 45,000); active = well fitted activation curve with a large enough effect; also: nearly all actives have a fitted effect of over 55% in size
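TDP-43-expressing yeast, pregrown in raffinose, seeded at OD600 0.02 in galactose medium with compound for 24 hr at 30 deg C. Growth read by BacTiter-Glo luminescence, so rescue of toxicity appears as activation.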
Hits are given with their value.

`Cc1ccc(-c2noc(-c3nnn(CC(=O)Nc4cccc(C(F)(F)F)c4)c3N)n2)cc1` gave TDP-43 tox inh inactive.
Screening COCCNC(=S)N/N=C(\C)c1ccc(OC)cc1 returned TDP-43 tox inh inactive.
Screening COCCNC(=O)C1CCCN(C(=O)C2(c3ccc(Cl)cc3)CCCC2)CC1 (stereo not given) returned TDP-43 tox inh inactive.
`CCOc1ccccc1NC(=O)N1CCc2cc(S(=O)(=O)N3CCC(C)CC3)ccc21` gave TDP-43 tox inh inactive.
For CN=c1scc(-c2ccccc2F)n1/N=C/c1ccc[nH]1 the results were TDP-43 tox inh inactive.
`CSc1ccc(CNC(=O)C2CCN(c3nnc(-n4cccc4CNc4ccc(C)cc4)s3)CC2)cc1` gave TDP-43 tox inh inactive.
O=S(=O)(NCCC(c1ccc(F)cc1)c1ccco1)c1ccccc1 (stereo not given) was read as TDP-43 tox inh 17.8µM.
Screening COc1cccc(C(=O)N2c3ccc(C)cc3C(C)(c3ccccc3)CC2(C)C)c1 (stereo not given) returned TDP-43 tox inh inactive.
Screening CC1CCN(S(=O)(=O)c2ccc3c(c2)CCN3C(=O)Nc2ccc(Br)cc2F)CC1 returned TDP-43 tox inh inactive.
Screening COc1ccc(CNCCC(c2ccc(C)cc2)c2ccco2)cc1 (stereo not given) returned TDP-43 tox inh inactive.
Cc1cccc(Nc2nnc(SCC(=O)Nc3ccccc3[N+](=O)[O-])s2)c1C was read as TDP-43 tox inh 18µM.
Cc1cc(C)c2oc(-c3ccc(NC(=O)COc4ccccc4C)cc3)nc2c1 was read as TDP-43 tox inh inactive.
`CC(O)(c1ccccc1)c1nc(-c2cccc(C(=O)O)c2)cs1` (stereo not given) gave TDP-43 tox inh inactive.
For CCSc1ncc(Cl)c(C(=O)N(Cc2ccccc2)c2ccc(OC)cc2)n1 the results were TDP-43 tox inh inactive.
COc1ccc(N(C)C(=O)c2cc(S(=O)(=O)N3CCc4ccccc43)cn2C)c(OC)c1 was read as TDP-43 tox inh inactive.
COc1ccccc1CCNC(=O)CCCn1c(=O)c2cccn2c2cccnc21 was read as TDP-43 tox inh inactive.
O=C(O)c1nn(CCOc2cccc(Br)c2)c(=O)c2ccccc12 was read as TDP-43 tox inh 18µM.
For Cc1ccc(CNC(=O)c2ccc(N3Cc4ccccc4Oc4ncccc43)s2)cc1 the results were TDP-43 tox inh inactive.
CCOC(=O)c1oc2c(c1C)-c1nn(Cc3ccc(Cl)cc3)cc1CC2 was read as TDP-43 tox inh inactive.
`COC(=O)c1ccc(NC(=O)N2CCc3c([nH]c4ccccc34)C2c2ccc(C)cc2)cc1` (stereo not given) gave TDP-43 tox inh inactive.
COC(=O)c1cc(C(=O)Nc2ccc(Cl)cn2)cc([N+](=O)[O-])c1 was read as TDP-43 tox inh inactive.
Screening O=C(COC(=O)CCSc1ccc(Cl)cc1)Nc1ccc(F)cc1 returned TDP-43 tox inh 11µM.
Screening COc1ccc(CNC(=O)c2cc3sccc3n2C)cc1 returned TDP-43 tox inh 12.6µM.
COc1ccc(OC)c(/C=C(/C#N)c2nc(-c3ccc(-c4ccccc4)cc3)cs2)c1 was read as TDP-43 tox inh inactive.
COC(=O)c1ccc(N2C(=O)CC(N3CCOCC3)C2=O)cc1 (stereo not given) was read as TDP-43 tox inh 16µM.
`Cc1nc2ccccc2nc1OCC(=O)NCC(F)(F)F` gave TDP-43 tox inh inactive.
Screening NC(=S)N/N=C/c1ccc(-c2ccc(SC(F)F)cc2)o1 returned TDP-43 tox inh inactive.
COCCNC(=O)C1(C)CCN(C(=O)C2(c3ccc(Cl)cc3)CCCC2)C1 (stereo not given) was read as TDP-43 tox inh inactive.
Screening CC(=O)c1cccc(-c2ccnc3c2CC(C(=O)Nc2cccc(OC(F)(F)F)c2)O3)c1 (stereo not given) returned TDP-43 tox inh 22µM.
For O=[N+]([O-])c1cccc(/C=N/n2cnnc2)c1 the results were TDP-43 tox inh inactive.
COc1ccc(CNC(=O)CCSCc2ccccc2Cl)c(OC)c1 was read as TDP-43 tox inh 14µM.
`O=C(CSc1ccc([N+](=O)[O-])cn1)Nc1cc(C(F)(F)F)ccc1N1CCOCC1` gave TDP-43 tox inh 13µM.
COc1ccc(C2CC(c3cccs3)=NN2C(=O)c2ccc(Br)o2)cc1 (stereo not given) was read as TDP-43 tox inh inactive.
Screening Cc1ccc(C(=O)c2cc([N+](=O)[O-])ccc2N2CCOCC2)cc1C returned TDP-43 tox inh 22µM.
`COc1ccc(OC)c(NC(=O)N2CCC3(CC2)Oc2ccccc2C(=O)N3Cc2ccccc2F)c1` gave TDP-43 tox inh inactive.
`CCOc1ccc(S(=O)(=O)Nc2ccc3c(c2)c(C(C)=O)c(C)n3S(=O)(=O)c2ccc(OCC)cc2)cc1` gave TDP-43 tox inh inactive.
Screening COc1ccccc1NC(=O)CSc1nc(-c2ccc(C(C)(C)C)cc2)c(C#N)c(=O)[nH]1 returned TDP-43 tox inh inactive.
For COc1cccc2c1O/C(=N\O)C(C(=O)Nc1cccc(C)c1C)C2 (stereo not given) the results were TDP-43 tox inh inactive.
For CCc1ccc(CN(Cc2ccco2)C(=O)c2cc(-c3ccc(C)c(F)c3)on2)cc1 the results were TDP-43 tox inh inactive.
`CCc1ccccc1NC(=O)Cn1nnc(-c2nc(-c3ccncc3)no2)c1N` gave TDP-43 tox inh inactive.
CCCCSc1nnc2c(n1)OC(c1ccc(C)s1)Nc1ccccc1-2 (stereo not given) was read as TDP-43 tox inh inactive.
Screening COC(=O)c1c(-c2cccs2)csc1NC(=O)COc1ccc(C(C)C)cc1 returned TDP-43 tox inh inactive.
COc1ccccc1N1CCN(C(=O)c2ccc(NS(=O)(=O)c3ccc(C)cc3)cc2)CC1 was read as TDP-43 tox inh inactive.
`COc1ccc(NS(=O)(=O)c2cc(NC(=O)COc3ccccc3)ccc2N2CCOCC2)cc1` gave TDP-43 tox inh inactive.
O=C(O)c1cccc(-n2cnc3cccnc32)c1 was read as TDP-43 tox inh inactive.
Screening CCOC(=O)COc1ccccc1/C=N/O returned TDP-43 tox inh inactive.
Screening CN(C)c1ccc(CN(Cc2ccco2)C(=O)c2ccc(F)cc2)cc1 returned TDP-43 tox inh inactive.
Screening CCN(CC)c1cc(C)c2cc(NC(=O)c3ccccc3OC)ccc2n1 returned TDP-43 tox inh inactive.
CCN(CC)CCCNC(=O)CCCn1ncn2c(cc3occc32)c1=O was read as TDP-43 tox inh inactive.
Screening Cc1csc(NC(=S)NC(=O)c2ccccc2)n1 returned TDP-43 tox inh inactive.
Screening COc1ccccc1/C=N/NC(=O)c1c(-c2ccccc2)noc1C returned TDP-43 tox inh inactive.
For CC(=O)c1ccc(C(=O)N2CCc3c([nH]c4ccccc34)C2c2cccc(C)n2)s1 (stereo not given) the results were TDP-43 tox inh 13µM.
O=C(COC(=O)c1ccc(Br)cc1)NCC1CCCO1 (stereo not given) was read as TDP-43 tox inh inactive.
For Cc1ccc(Cl)cc1NC(=O)Cn1c(=O)n(CCC(=O)NCc2ccc3c(c2)OCO3)c(=O)c2sccc21 the results were TDP-43 tox inh inactive.
For COc1ccccc1Oc1ccnc2cc(Cl)ccc12 the results were TDP-43 tox inh inactive.
For CCN(Cc1ccccc1)C(=O)COC(=O)c1n[nH]c2ccccc12 the results were TDP-43 tox inh inactive.
COc1ccccc1C(=O)Nc1cccc(NC(=O)c2ccccc2C)c1 was read as TDP-43 tox inh 14µM.
`Cc1ccc(C)c(Cn2c(=O)n(CCCC(=O)NCc3ccc4c(c3)OCO4)c(=O)c3sccc32)c1` gave TDP-43 tox inh inactive.
For Cc1ccc(-c2csc3ncnc(NS(=O)(=O)c4ccc(Cl)cc4)c23)cc1 the results were TDP-43 tox inh inactive.
For COc1ccccc1C1CC(c2cccs2)=NN1C(=O)CCC(=O)O (stereo not given) the results were TDP-43 tox inh inactive.
O=C(Nc1ccc(F)c(Cl)c1)C1Cc2ccccc2CN1S(=O)(=O)c1ccc(F)cc1 (stereo not given) was read as TDP-43 tox inh inactive.

Assay outcomes deposited in PubChem by National Center for Advancing Translational Sciences (NCATS).
